In PubChem BioAssay AID2315 (National Center for Advancing Translational Sciences (NCATS), 2010):
Values joined by “and” are separate entries in the source; they are usually repeats but may differ in a detail not shown here. Equal values may be shown once. Hit rate of the full screen: of about 290,000 compounds, about 27,000 (9.3%) were called active. This excerpt belongs to a sample that is enriched for actives. Unmarked numbers belong to inactive results. Rule as the data show it: active = inhibition mostly above about 28% (no sharp cut-off); inactive = mostly below about 43%.

assay: A qHTS for Small Molecule Inhibitors of Shiga Toxin; conditions: Vero cells, Shiga toxin protein synthesis inhibition reporter; at 38.7 µM, active compounds read high; also: 0% is about no effect

Structure (SMILES)	inhibition
Cc1cccc(C(=O)N2CCCC(Nc3ccc(C(C)C)cc3)C2)n1 (stereo not drawn)	19.6%
O=C(NCCN1CCOCC1)c1c(F)c(F)c(F)c(F)c1F	33.6%
CCOC(=O)c1ccc(NC(=S)N2CCN(c3ccccn3)CC2)cc1	-8.31%
COCCSc1nnc(NC(=O)CCS(=O)(=O)Cc2ccccc2)s1	-28.2%
Cc1nn(CC(=O)NCCc2ccccc2)c(=O)c2cc3occc3n12	-3%
Cc1nc2cc(NCc3cccs3)ccc2n1C	47.7% (active)
CC12CN3CCN(CC(C3)/C1=N\NC(=O)c1ccccc1N)C2	60.8% (active)
Cc1cccc(NC(=O)c2sc3nc4c(c(-c5ccco5)c3c2N)CCC4)c1	-3.76%
O=C(NCC(=O)N1CCN(c2ccccc2O)CC1)c1ccc2ccccc2c1	22.1%
CCN1CCN(c2ccc(S(=O)(=O)N3CCCCC3)cc2NC(=O)Cc2c(Cl)cccc2Cl)CC1	42.5% (active)
CNC(=S)N/N=C/c1cn(Cc2ccc(C)cc2)c2ccccc12	21.9%
O=C(CCS(=O)(=O)c1ccccc1)Nc1nc2c(s1)CCCC2	20.4%
Cc1cc(C)n(CC(O)COc2ccc(C(C)(C)C)cc2)n1 (stereo not drawn)	-1.13%
C=CCNc1nc(N)c([N+](=O)[O-])c(NC2CCCCC2)n1	14.1%
Cc1ccc(OCC(=O)Nc2nnc(-c3ccco3)s2)cc1	4.17%
COc1ccc(S(=O)(=O)Nc2cccc3cccnc23)c(N)c1	-26.8%
O=C(Nc1ccc(CN2CCOCC2)cc1)c1cc(Cl)ccc1Cl	-2.33%
Cc1cccc(C(=O)N2CCC(c3nc4ccccc4s3)CC2)c1	-12.1%
Cc1ccc(OCc2n[nH]c(=S)n2-c2ccc(C)cc2)cc1	-9.95%
O=C(Nc1cccc(C(=O)N2CCCC2)c1)c1ccccc1	-3.28%
Cc1ccc(C)c(S(=O)(=O)N2CCCOC2CNC(=O)C(=O)NC2CCCCC2)c1 (stereo not drawn)	20.6%
CC(C)(C)NC(=O)CSC(=Nc1ccccc1F)NC#N	33.9% (active)
C=CCn1c(SCc2c(C)noc2C)nc2sc3c(c2c1=O)CCC(C)C3 (stereo not drawn)	-12.7%
CCOC(=O)C1=C(c2ccccc2)NC(=O)NC1c1cc(OCC)c(O)c([N+](=O)[O-])c1 (stereo not drawn)	-6.05%
COC(=O)c1ccc(/C=N/NC(=O)C(=O)N2CCCCCC2)cc1	-5.76%

Structure (SMILES)	inhibition
Cc1cccc(C)c1NC(=O)CS(=O)CC(=O)N1CCN(c2ccccc2)CC1 (stereo not drawn)	-9.06%
CC(C)(C)C1CCc2c(sc3nc(SCC(N)=O)nc(N)c23)C1 (stereo not drawn)	42.9% (active)
COc1ccc(Nc2cc(Sc3ccc(OC)cc3)ncn2)cc1	4.28%
CCC(C)(C)NC(=O)C(c1ccc(OC)cc1)N(C(=O)CCC(=O)Nc1cc(C)on1)c1ccc(OC)cc1OC (stereo not drawn)	8.4%
COc1cccc(CNC(=O)COc2cc(O)c3c(c2)OC(C)(C)CC3=O)c1	7.09%
C=CCNC(=O)c1csc(-c2ccccc2)n1	11.1%
COc1ccc(NC(=O)CCCNC(=O)Cn2cnc3sc4c(c3c2=O)CCCC4)cc1OC	-15.7%
CCOC(=O)/C(C#N)=C\c1c(C)cc(C)c(COC(C)=O)c1C	30.8% (active)
CCOc1ccc(S(=O)(=O)NCCCn2ccnc2)cc1NC(C)=O	-15.3%
CC(C)c1ccc(NC(=O)NC2CCCCC2)cc1	107% (active)
Cc1cc(NC(=O)CN2CCCCC2C)nc2c1c(=O)oc1ccccc12 (stereo not drawn)	-0.755%
COc1ccc(CCNS(=O)(=O)c2cccc3cccnc23)cc1OC	18.1%
Cc1cc(Cl)ccc1OCCCC(=O)NCc1ccncc1	14.6%
Cc1ccc(CNC(=O)C2CCCN2S(=O)(=O)c2ccc3c(c2)C(C)(C)C(=O)N3C)cc1 (stereo not drawn)	-2.07%
CCOC(=O)/C(C#N)=C/c1cn(CCC(=O)O)nc1-c1ccc(Br)cc1	2.95%
Cc1ccc(-c2noc(CSc3nnc(-c4ccncc4)n3-c3ccc(F)cc3)n2)cc1	-6.83%
CC1C(=O)C(C)C(c2ccc(O)cc2)NC1c1ccc(O)cc1 (stereo not drawn)	-9.62%
CN(c1ccccc1)c1ccc(/C=c2\s/c(=C(/C#N)C(=O)C(C)(C)C)n(Cc3ccco3)c2=O)cc1	-15.7%
CC(C)(C)c1cc(C(=O)NCc2cccnc2)ccn1	-3.32%
CC(C)CC(O)C1CCN(C(=O)CCc2nnc(-c3ccc4c(c3)OCO4)o2)CC1 (stereo not drawn)	-6.93%
Cc1cc(=O)[nH]c(Nc2cccc(Br)c2)n1	-10.8%
Cc1ccccc1CSCCNC(=O)c1ccc(N(C)S(=O)(=O)c2ccccc2)cc1	-13.5%
COc1ccc(-n2cc(-c3ccccc3)c3c(=S)nc[nH]c32)cc1	-14.3%
Cc1nc(-c2ccc(Cl)cc2)sc1C1(C)CC(c2ccccc2F)=NO1 (stereo not drawn)	42% (active)
CCC(NC(=O)c1cc(COc2ccc(F)c(F)c2)on1)c1ccncc1 (stereo not drawn)	52.5% (active)

Structure (SMILES)	inhibition
COc1ccc(CN(C)C(=O)c2cc(-c3ccc(C)cc3C)nc3ccccc23)c(OC)c1OC	-8.91%
Fc1ccc(-c2ccc(CNCc3ccccn3)o2)cc1Cl	2.57%
Cc1coc2c1c(C)cc1oc(=O)c(CC(=O)NCC(=O)N[C@H](C(=O)O)C(C)C)c(C)c12	-15%
COC(=O)c1c(NC(=O)C2CC(C)=C(C)CC2C(=O)O)sc2c1CCCCC2 (stereo not drawn)	-7.33%
Cn1cccc1C(=O)N1CCc2ccccc2C1	36.9%
S=C(NCc1ccc2c(c1)OCO2)NCc1ccco1	53.2%
CCOc1ccc(N(CC(=O)NCC2CCCO2)S(=O)(=O)c2ccc(C)cc2)cc1 (stereo not drawn)	-4.82%
CC1COc2ccccc2N1C(=O)c1ccc(F)cc1 (stereo not drawn)	-4.1%
CN(CC(=O)NCCN1CCOCC1)S(=O)(=O)c1ccc(F)cc1	-3.65%
COc1ccccc1-c1cc(C(=O)N2CCCCC2)no1	102% (active)
Cc1cc(-c2csc(N)n2)c(C)n1Cc1ccccc1	28.2% (active)
CCC(C)NCC(=O)Nc1ccc([N+](=O)[O-])cc1C(=O)Nc1ccccc1F (stereo not drawn)	13%
CS(=O)(=O)Nc1cccc(C2=NN(S(=O)(=O)c3ccccc3)C(c3cccs3)C2)c1 (stereo not drawn)	-11%
CSc1ncccc1C(=O)OCc1ccc(Br)cc1	42% (active)
CC(C)=C1SC(N2CCN(c3ccc(C)c(Cl)c3)CC2)=NC1=O	7.4%
N#Cc1ccc(CSc2nnc3ccccn23)cc1	-7.41%
Cc1cc(-c2nnc(CCC(=O)NC(c3ccccc3)c3ccccc3)o2)no1	35.4% (active)
O=C(Nc1ccc(NC(=O)c2cccs2)cc1)c1ccc2ccccc2c1	24.5%
O=C(CSc1ncnc2c1oc1ccccc12)NC1CCCC1	-5.84%
CCN1C(=NCC(C)C)N[C@@H](CCc2ccccc2)[C@H](C(=O)NCC(C)C)[C@H]1C	-2.89% and 9.38%
COc1ccccc1N1CCN(S(=O)(=O)CCNC(=O)c2ccc(OC(C)C)cc2)CC1	-4.39%
Cc1ccc(/C=N/NC(=S)Nc2cccc(S(=O)(=O)N(C)C)c2)o1	40.8%
N#C/C(=C/c1ccc(Cl)cc1)NC(=O)c1ccccc1	69.2% (active)
CC(C)c1ccccc1OCC(O)CN(CC(O)COc1cccc2ccccc12)C(C)C (stereo not drawn)	-14.8%
COc1ccc(/C=C/C(=O)c2cc(Br)ccc(=O)c2O)cc1	7.73%

Structure (SMILES)	inhibition
CCOC(=O)C1(Cc2cccc(OC)c2)CCN(C(C)COC)CC1 (stereo not drawn)	-0.932%
O=C(c1cccs1)N(C(=O)c1cccs1)c1ccccn1	39.7%
C/C(CC(=O)NCc1ccc(Cl)cc1)=N\NC(=O)COc1ccc(C)cc1Br	2.05%
Cc1ccc(NC(=O)CN2C(=O)NC(C)(c3ccc(Cl)cc3)C2=O)c(Br)c1 (stereo not drawn)	-4.27%
O=C(NC(=O)c1ccccc1)NC(=O)c1ccccc1	-0.343%
COc1ccc(S(=O)(=O)N(C)CC(=O)NCCCN2CCOCC2)cc1Cl	-12.5%
CCOc1ccccc1NC(=O)Cc1cccs1	-4.91%
O=C(N/N=C/c1ccc2c(c1)OCO2)c1ccc(Cn2cc([N+](=O)[O-])cn2)o1	39.5% (active)
CCn1nc(C)c(CNC(=O)C2CCC(=O)N(Cc3cccc(F)c3)C2)c1C (stereo not drawn)	-13.2%
O=C(NCCc1c[nH]c2ccccc12)c1cccc(Br)c1	22.8%
S=C(NCc1cccnc1)Nc1ccc(Cl)cc1Cl	23.4%
CSc1ccccc1-c1nnc(-c2ccc(Cl)cc2)o1	0% (active)
COc1ccc(C(=O)/C=C/c2ccc(OC3CSC3)cc2)cc1	2.97%
COc1ccc(C(=O)NC(=S)Nc2ccc(N3CCCC3)cc2)cc1OC	11.5%
CCN1C(=NCc2ccc(OC)cc2)N[C@@H](CCc2ccccc2)[C@H](C(=O)NCc2ccc(OC)cc2)[C@H]1C	2.67% and -2.62%
Cc1nn(CCOc2ccccc2)c(=O)n1-c1ccccc1F	72.3% (active)
OC(COc1ccc(Br)cc1)CN1CCCC1 (stereo not drawn)	-1.94%
COCc1nnc(NC(=O)c2ccc3c(c2)OCO3)s1	59.3% (active)
CC1CCc2c(sc(NC(=O)c3ccc(Cn4cc(Br)cn4)o3)c2C(N)=O)C1 (stereo not drawn)	14.4%
CCOc1c2ccc(C(=O)NCc3ccc4c(c3)OCO4)cc2nn1C	9.39%
O=S(=O)(Cc1nnnn1-c1ccccc1)c1ccccc1	-12.2%
O=C(c1cc(-c2ccncc2)nc2ccccc12)N1CCC2(CC1)OCCO2	11.7%
Cc1ccc(Cl)cc1NC(=O)c1ccccn1	31.5% (active)
